# Source: PMC4336329 (PLoS ONE, 2015)
# In all, about 310,000 compounds went through this assay and about 2,200 (0.71%) showed an effect of 50% or more. The effect is printed as a negative number. The entries come from a sample that favours strong results as a whole.
# Biological target: human ether-à-go-go-related gene (hERG) potassium channel (human, UniProt Q12809)
# Test: primary screen, population patch clamp on CHO cells stably expressing hERG; higher = less effect of the substance
# Protocol: Briefly, Chinese hamster ovary (CHO) cells stably expressing the hERG channel were dislodged from tissue culture flasks and dispensed into PPC plates. […] During the recording, background leak currents were estimated by a 100 ms step to -80 mV from an initial holding potential of -70 mV and subtracted from the subsequent current measurement. The campaign was conducted in two phases using slight differences in recording protocol. In the first phase, the initial voltage pulse used a 100 ms step to -30 mV from a holding potential of -70 mV, a 2 s conditioning step to +25 mV, and a 2 s test step to -30 mV. During the second phase of the screen, the potential during the conditioning step was raised to +45 mV. In both phases of the campaign, a secondary voltage pulse was applied using the same parameters as the second phase initial pulse. The initial and secondary pulses were applied in the absence of compound, and upon application of 1 μM and 10 μM test concentrations. Small molecule effects on hERG current density were quantified by […].
# human ether-à-go-go-related gene (hERG) potassium channel, sequence (Q12809 whole entry, looked up): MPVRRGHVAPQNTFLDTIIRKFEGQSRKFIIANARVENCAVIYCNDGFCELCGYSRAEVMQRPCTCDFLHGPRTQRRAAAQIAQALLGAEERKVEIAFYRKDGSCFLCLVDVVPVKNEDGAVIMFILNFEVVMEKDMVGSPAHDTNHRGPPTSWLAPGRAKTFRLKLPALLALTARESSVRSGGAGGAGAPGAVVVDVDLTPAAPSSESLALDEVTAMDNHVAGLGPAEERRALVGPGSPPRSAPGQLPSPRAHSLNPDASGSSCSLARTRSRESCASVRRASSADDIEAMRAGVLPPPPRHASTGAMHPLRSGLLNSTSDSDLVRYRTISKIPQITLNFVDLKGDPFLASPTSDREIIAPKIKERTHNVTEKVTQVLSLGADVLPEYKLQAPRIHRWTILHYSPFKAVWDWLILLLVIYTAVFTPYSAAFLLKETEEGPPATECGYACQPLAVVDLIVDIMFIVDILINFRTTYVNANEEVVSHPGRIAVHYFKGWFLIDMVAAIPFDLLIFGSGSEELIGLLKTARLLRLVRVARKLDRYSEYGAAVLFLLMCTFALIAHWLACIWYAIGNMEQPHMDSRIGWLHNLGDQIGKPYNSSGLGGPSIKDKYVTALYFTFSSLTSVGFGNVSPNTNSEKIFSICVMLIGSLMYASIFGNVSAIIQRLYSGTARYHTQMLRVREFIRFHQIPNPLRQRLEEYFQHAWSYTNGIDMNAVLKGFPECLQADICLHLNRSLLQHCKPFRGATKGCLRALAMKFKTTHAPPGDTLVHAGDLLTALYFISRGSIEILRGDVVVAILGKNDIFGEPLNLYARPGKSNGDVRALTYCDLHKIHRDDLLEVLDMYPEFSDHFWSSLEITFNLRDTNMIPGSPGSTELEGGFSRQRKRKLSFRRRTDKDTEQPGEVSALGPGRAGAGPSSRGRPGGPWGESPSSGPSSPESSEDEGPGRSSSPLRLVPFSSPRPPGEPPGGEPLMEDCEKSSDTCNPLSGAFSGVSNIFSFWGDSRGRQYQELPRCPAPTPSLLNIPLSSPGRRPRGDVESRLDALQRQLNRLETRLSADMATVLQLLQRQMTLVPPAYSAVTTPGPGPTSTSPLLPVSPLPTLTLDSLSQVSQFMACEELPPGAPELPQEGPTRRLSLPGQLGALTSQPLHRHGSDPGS
row,SMILES,"hERG current change (%, negative = inhibition) at 1uM"
1,O=C(NCCNC(=O)c1cccnc1)c1ccc(Br)cc1,29.6%
2,COc1ccccc1/C=C/C(=O)NCC(=O)N/N=C(\CCC(=O)O)c1ccccc1,-2.9%
3,CCOC(=O)[C@H]1[C@H]2COc3ccc(OC)cc3[C@@H]2N2C(=O)c3cc(OC)c(OC)cc3NC(=O)[C@@]12C,5.4%
4,CCOC(=O)c1ccc(Oc2nc(NC(C)(C)C)nc(N(C)C)n2)cc1,6.02%
5,Cc1ccc(Cn2ncc3c(NCCN(C)C)ncnc32)cc1,1.2%
6,COc1ccc2[nH]cc(C(=O)CN(C)C)c2c1,11.4%
7,CCOCCCn1c(=NC(C)=O)c(C#N)cc2c(=O)n3ccccc3nc21,11.7%
8,CCCC(=O)N1CCCC(C(=O)c2cccc(OC(C)C)c2)C1 (stereo not shown),9.81%
9,O=C(Oc1ccc(C(=S)N2CCOCC2)cc1)c1ccccc1[N+](=O)[O-],21.2%
10,COc1cccc(N2CCN(S(=O)(=O)c3c(C)[nH]c(C)c3C(=O)N3CCCCC3)CC2)c1,15.2%
11,CSC1=NC2(CC(c3ccccc3)Oc3cc(O)ccc32)CC(C)(C)N1 (stereo not shown),-68.8%
12,Cc1ccc(C(=O)NC(=S)N(C)C2CCCCC2)cc1,6.79%
13,CC1CCN(S(=O)C23CC4CC(CC(C4)C2)C3)CC1 (stereo not shown),16.3%
14,CCOC(=O)C1(Cc2cccc(OC)c2)CCN(Cc2ccccc2)CC1,-7.08%
15,COc1cccc(C(C(=O)NCC2CCCO2)N(CC2CCCO2)C(=O)CN2C(=O)c3ccccc3S2(=O)=O)c1 (stereo not shown),12.5%
16,CCOC(=O)[C@@H]1[C@H]2COc3cc(OC)ccc3[C@@H]2N2C(=O)N(c3ccc(Br)cc3)C(=O)[C@@]12C,5.83%
17,Cc1ccc(C)c(N2CCN(CCCNC(=O)Cn3cccc3C(=O)c3ccccc3C)CC2)c1,-22.1%
18,Nc1nc(CN2CCN(Cc3ccccc3)CC2)nc(Nc2ccc3c(c2)OCCO3)n1,-52.3%
19,O=C(CSC1=NS(=O)(=O)c2cc(F)ccc2N1)Nc1cccc(F)c1,2.39%
20,O=C(Nc1nc2ccccc2n1CCN1CCCCC1)c1ccc(Cl)cc1,-5.1%
21,O=C(CCC(=O)N1CCOc2ccc(Cl)cc21)NCCCN1CCN(Cc2ccccc2)CC1,-63.7%
22,O=C(/C=C/c1ccc([N+](=O)[O-])cc1)NCCN1C(=O)S/C(=C\c2ccc(F)cc2)C1=O,2.19%

row,SMILES,"hERG current change (%, negative = inhibition) at 1uM"
1,COCCCNC(=O)CC(C)c1ccccc1 (stereo not shown),8.27%
2,CC1CCCCN1C(=O)c1ccc(COc2ccc([N+](=O)[O-])cc2)o1 (stereo not shown),-18.9%
3,COc1ccc(CNC(=O)C2CSC(=O)C2)cc1 (stereo not shown),8.88%
4,Cc1ccc(N2CCN(CC(O)COc3ccc([N+](=O)[O-])cc3)CC2)cc1 (stereo not shown),-65.4%
5,COc1cccc2c1OCC(CN1CCN(Cc3ccccc3)C(CCO)C1)=C2 (stereo not shown),-4.17%
6,COc1cc(C(=O)N2CCN(C(=O)COc3ccc4ccccc4c3)CC2)cc(OC)c1OC,-54%
7,CCOc1ccc(NC(=O)CN2CCN(CC(=O)Nc3cc(OC)cc(OC)c3)CC2)cc1,-71.3%
8,CC(C)N(C(=O)/C=C/c1cccc([N+](=O)[O-])c1)C(C)C,7.97%
9,Cc1[nH]c(=O)[nH]c(=O)c1S(=O)(=O)N1CCC(C(=O)NC(C)c2ccccc2)CC1 (stereo not shown),7.35%
10,N#Cc1nc(COc2cccc(Cl)c2)oc1NCc1ccco1,-1.39%
11,CC(=O)c1cccc(NC(=O)C2CCN(S(C)(=O)=O)CC2)c1,10.7%
12,CC(C)(C)NC(=O)C1Cc2ccccc2CN1S(=O)(=O)c1ccc(F)cc1 (stereo not shown),3.91%
13,CCC(NC(=O)OCc1ccccc1)C(=O)Oc1ccc2ccc(=O)oc2c1 (stereo not shown),18.8%
14,CCCCCCCNC(=O)C1(CC2CC(c3cccc(Br)c3)=NO2)CCN(C(=O)CCCCCBr)CC1 (stereo not shown),-72%
15,Cn1c(NC(=O)c2cc(-c3ccc4c(c3)OCO4)nc3ccccc23)cc(=O)n(C)c1=O,2.87%
16,Cc1cccc2c1-c1sc(C(=O)NCCCN3CCC(C)CC3)cc1CO2,-5.27%
17,COc1ccc([N+](=O)[O-])cc1NC(=O)CSCc1ccccc1,13.5%
18,CC(=O)O.Cc1nc(NCCc2ccc(F)cc2)c(C#N)c(C)c1[N+](=O)[O-],-41.9%
19,CCOC(=O)c1nnc(-c2ccccc2)nc1NC,2.74%
20,CCOCCCN(C)C1CCN(C(=O)c2oc3ccccc3c2NC(=O)c2ccc(F)cc2)CC1,-85.6%
21,N=c1c(C(=O)NCCc2ccccc2)cc2c(=O)n3ccccc3nc2n1CCCN1CCOCC1,-77.8%
